FBA Mtb inh = inhibits M. tuberculosis FBA enzyme. P9WQA3. purified M. tuberculosis FBA, fluorescence read-out. inhibition, % at 1 µM. actives 2.3% (n = 360,000). AID 588726
Rv3671c protease = inhibitors of M. tuberculosis serine protease Rv3671c; P9WHR9; inhibition, % at 5.96 µM; actives 0.048% (n = 320,000); AID 2606; in the data active = inhibition above about 38%;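 also: extracellular domain of Rv3671c used as enzyme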
Target sequence (P9WHR9 whole entry, looked up, the tested form may be a part): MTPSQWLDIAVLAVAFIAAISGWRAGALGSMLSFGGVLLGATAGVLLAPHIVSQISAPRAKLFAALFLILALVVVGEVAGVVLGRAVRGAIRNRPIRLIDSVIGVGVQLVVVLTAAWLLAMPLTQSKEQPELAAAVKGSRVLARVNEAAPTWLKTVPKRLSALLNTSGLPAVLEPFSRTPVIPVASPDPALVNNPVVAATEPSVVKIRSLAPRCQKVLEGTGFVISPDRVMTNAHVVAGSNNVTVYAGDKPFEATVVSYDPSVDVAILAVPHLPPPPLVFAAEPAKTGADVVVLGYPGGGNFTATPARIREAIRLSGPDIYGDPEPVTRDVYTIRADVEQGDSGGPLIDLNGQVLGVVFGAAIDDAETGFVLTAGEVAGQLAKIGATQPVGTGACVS
GDH-TPI counter-1 = counter-screen for M. tuberculosis FBA inhibitors: GDH-TPI coupled enzymes | actives 1.2% (n = 360,000) | GDH-TPI coupled enzyme counterscreen, NADH absorbance | inhibition, % at 4.8 µM; in the data active = inhibition above about 30%
UGM FP inh = blocks M. tuberculosis UGM enzyme. inhibition, % at 10 µM. actives 0.06% (n = 320,000). AID 504406. purified UGM, fluorescence polarization probe displacement; in the data active = inhibition above about 10%, passing the limit was not always enough
Mtb betalactam = beta-lactam sensitization of Mtb H37Rv; M. tuberculosis H37Rv growth with meropenem, percent inhibition; inhibition, % at 25 µM; actives 0.27% (n = 330,000); AID 434955; call rule not given here;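 also: growth measured after seven days incubation then overnight dye step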
Mtb FBA inh conf = Mtb FBA inhibition, confirmed. shares compounds with FBA Mtb inh. purified M. tuberculosis FBA, fluorescence read-out. inhibition, % at 1 µM. actives 78% (n = 5,600)
GDH-TPI counter-2 = inhibits GDH-TPI coupling enzymes, flagging Mtb FBA hits; shares compounds with FBA Mtb inh; GDH-TPI coupled enzyme counterscreen, fluorescence; inhibition, % at 1 µM; actives 81% (n = 5,600); AID 652141; in the data active = inhibition above about 10%
GDH-TPI DR = GDH-TPI dose response counter-screen for Mtb FBA. shares compounds with FBA Mtb inh. IC50, µM. GDH-TPI coupled enzyme assay, fluorescence, artifact counterscreen. actives 79% (n = 170); call rule not given here
Large screens that a line does not name were inactive (follow-up assays come after a bar, where shown). Compounds with a hit are over-represented: about 3.5% of the library has one in this group of screens. Rule as the data show it, unless noted: active = inhibition above about 27%; inactive = the rest.

O=C(NCCCN1CCCC1=O)c1cc(-c2ccc(F)cc2)nc2ccccc12	none
CC(=O)Nc1ccc(S(=O)(=O)Nc2nc3ccccc3nc2N2CCc3ccccc3C2)cc1	none
COc1cccc2c(=O)c(C(=O)NCc3cccs3)c[nH]c12	FBA Mtb inh 34.2 | Mtb FBA inh conf 32.3 | GDH-TPI counter-2 26.0
[O-][n+]1nc2ccccc2c2ccccc21	FBA Mtb inh 37 (no result: Rv3671c protease, UGM FP inh, Mtb betalactam) | Mtb FBA inh conf 88 | GDH-TPI counter-2 78
Cc1c(OC(C)C(=O)NCCCN2CCOCC2)ccc2c1oc(=O)c1ccccc12 (stereo not given)	FBA Mtb inh 74 | Mtb FBA inh conf inactive | GDH-TPI counter-2 inactive
N/C(=N\OC(=O)c1ccoc1)c1ccc(Br)cc1	FBA Mtb inh 38.4 | Mtb FBA inh conf 154.7 | GDH-TPI counter-2 150.2
Cc1c(Cl)cccc1NC(=O)c1ncn[nH]1	none
CC(C)=CCOc1ccc2c(C)c(CC(=O)N3C[C@H]4C[C@@H](C3)c3cccc(=O)n3C4)c(=O)oc2c1C	FBA Mtb inh 107 | Mtb FBA inh conf 183 | GDH-TPI counter-2 129
CCn1c2ccccc2c2cc(/C=N/n3cn[nH]c3=S)ccc21	none
COc1cccc2c(=O)c(C(=O)NCCc3ccccc3)c[nH]c12	FBA Mtb inh 48.5 (no result: Rv3671c protease, UGM FP inh, Mtb betalactam) | Mtb FBA inh conf 63.4 | GDH-TPI counter-2 45.1
CN(C(=O)c1cccc(NC(=O)Cc2ccc(NC(=O)C3CCN(C(=O)C4CC4)CC3)cc2)c1)C1CCCCC1	none (no result: Rv3671c protease, UGM FP inh, Mtb betalactam)
CCOc1ccc(C(=O)NCC(=O)N2CCN(c3ccccc3O)CC2)cc1	none
Cc1ccc(S(=O)(=O)c2cc3c(=O)n4ccccc4nc3n(Cc3ccco3)c2=N)cc1	FBA Mtb inh 87, GDH-TPI counter-1 35 | Mtb FBA inh conf active | GDH-TPI counter-2 active
Cc1c(C(=O)OCC(=O)N2CCCC(C)C2)oc2ccccc12 (stereo not given)	none
Cc1ccc(C2CC(c3ccccc3C)n3nc(N)nc3N2)cc1 (stereo not given)	none
O=C(Nc1cccc(F)c1)c1ccc(S(=O)(=O)N2CCCCC2)cc1	none
CN1CCN(S(=O)(=O)c2ccc(N3CCN(C(c4ccccc4)c4ccccc4)CC3)nc2)CC1	FBA Mtb inh 81.0 | Mtb FBA inh conf active | GDH-TPI counter-2 173.2
Cc1ccc(-c2cc3nc(-c4ccccc4)cc(N4CCC5(CC4)OCCO5)n3n2)cc1	FBA Mtb inh 33 | Mtb FBA inh conf active | GDH-TPI counter-2 active
Cc1cc(=O)oc2cc(OCC(=O)NCCCN3CCCC3=O)c(Cl)cc12	none
COc1ccc(-c2cc3nc(-c4ccccc4)cc(N4CCCC(O)C4)n3n2)cc1 (stereo not given)	FBA Mtb inh 79.0 | Mtb FBA inh conf inactive | GDH-TPI counter-2 inactive
Cc1ccc(-c2nc3cc(Cl)ccc3o2)cc1	none
C[C@@H]1CCCCCCCCCCC1=O	none
COc1cc(/C=C/CN2CCN(Cc3ccc(C)o3)C(CCO)C2)ccc1O (stereo not given)	none
COC(=O)COc1ccc2c(-c3ccc(OC)cc3)cc(=O)oc2c1	none
COc1cccc(F)c1C(=O)NC(=O)Nc1ccc2nc(C)oc2c1	none
O=[N+]([O-])c1ccc(C=NN2CCOCC2)s1	none (no result: Rv3671c protease, UGM FP inh, Mtb betalactam)
CCCn1c(-c2cccs2)nc2c1c(=O)[nH]c(=O)n2Cc1ccccc1	FBA Mtb inh 33 | Mtb FBA inh conf 131 | GDH-TPI counter-2 102
CC(C)(C)c1ccc(-n2ncc3c2CCCC3NC(=O)C2=NNC(=O)CC2)cc1 (stereo not given)	Mtb betalactam inconclusive
O=C1CCCN1CCCNc1nc2c(S(=O)(=O)c3ccccc3)nnn2c2ccc(Cl)cc12	FBA Mtb inh 40.9 | Mtb FBA inh conf inactive | GDH-TPI counter-2 inactive
CCOC(=O)C1(Cc2ccccc2)CCCN(Cc2ccc(OCC)c(CO)c2)C1 (stereo not given)	none
CN(C)c1ccc(/C=N/NC(=O)c2ccccc2)cc1	none
CCCC(=O)Nc1cc(-c2nc3ncccc3o2)ccc1C	FBA Mtb inh 60.4 | Mtb FBA inh conf 98.6 | GDH-TPI counter-2 64.9
S=C(c1ccc(OCc2ccccc2)cc1)N1CCCC1	FBA Mtb inh 30.4 | Mtb FBA inh conf inactive | GDH-TPI counter-2 inactive | GDH-TPI DR inactive
Cc1ccc(C(O)c2ncc(-c3cccc4ccccc34)[nH]2)cc1F (stereo not given)	FBA Mtb inh 27 (no result: Rv3671c protease, UGM FP inh, Mtb betalactam) | Mtb FBA inh conf inactive | GDH-TPI counter-2 13
COc1ccc2oc3ccccc3c(=O)c2c1	FBA Mtb inh 101 | Mtb FBA inh conf active | GDH-TPI counter-2 active
COC(=O)c1sc2ccccc2c1N	FBA Mtb inh 78.7 (no result: UGM FP inh) | Mtb FBA inh conf active | GDH-TPI counter-2 active
CCOC(=O)c1sc2nc(C)cc(C)c2c1N	FBA Mtb inh 35.6 | Mtb FBA inh conf 64.5 | GDH-TPI counter-2 56.4
Cc1ccc(CNC(=O)c2cc3c(=O)n4ccccc4nc3n(Cc3ccco3)c2=N)cc1	FBA Mtb inh 63 | Mtb FBA inh conf 54 | GDH-TPI counter-2 48
CCCNc1cc(C)c(C#N)c2nc3ccccc3n12	FBA Mtb inh 69.5 | Mtb FBA inh conf 55.4 | GDH-TPI counter-2 44.9
CCOc1ccc(NC(=O)c2cc3cc4ccc(C)cc4nc3o2)cc1	none (no result: FBA Mtb inh, GDH-TPI counter-1)
Cc1ccc(NC(=O)C(C)OC(=O)c2nc(Cl)ccc2Cl)cc1S(=O)(=O)N1CCOCC1 (stereo not given)	none (no result: Rv3671c protease, UGM FP inh, Mtb betalactam)
CCOc1ccc(C2C=C(c3ccc(F)cc3)Nc3ncnn32)cc1 (stereo not given)	FBA Mtb inh 31.1 | Mtb FBA inh conf 146.3 | GDH-TPI counter-2 100.0
CCC1(c2ccc(F)cc2)NC(=O)N(CC(=O)Nc2ccc(-c3nc4ccc(C)cc4s3)cc2)C1=O (stereo not given)	FBA Mtb inh 41.4 | Mtb FBA inh conf active | GDH-TPI counter-2 149.6
Cc1cc(C)c(-c2cc(C(F)(F)F)no2)c(=O)[nH]1	FBA Mtb inh 29.9 | Mtb FBA inh conf active | GDH-TPI counter-2 147.0
CCCCNC(=O)c1cc2cc(OC)ccc2[nH]1	FBA Mtb inh 48.6 | Mtb FBA inh conf inactive | GDH-TPI counter-2 inactive
COc1ccc2oc(C(=O)OCC(=O)N3CCCC(C)C3)c(C)c2c1 (stereo not given)	FBA Mtb inh 62.7 | Mtb FBA inh conf 61.2 | GDH-TPI counter-2 55.0
N#Cc1nc(Cc2ccccc2)oc1NCc1ccccc1	none
CC(C)c1ccc(NC(=O)c2ccc(NS(C)(=O)=O)cc2)cc1	none
O=C(Nc1nnc2n1CCS2)c1ccc(Br)o1	FBA Mtb inh 105 | Mtb FBA inh conf 127 | GDH-TPI counter-2 76
CNc1cccc(-c2cc(OC)c(OC)c(OC)c2)n1	none (no result: Rv3671c protease, UGM FP inh, Mtb betalactam)

From PubChem
